Data reported in PubChem BioAssay (NCI).
The panel holds about 83,000 compounds, 20% with a hit somewhere; the sample as a whole holds those more often.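 Plates (96-well) were seeded with cells, treated with compound at one concentration, and incubated for 48 hours before percent growth was determined.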 Values without a mark were called inactive. Calls of active or inactive are those of the source. Rule for the calls: active = growth percent below 10; inactive = the rest.

Columns and labels:
Assay in all cases: NCI-60 one-dose screen, 48 h (100 = growth as untreated, 0 = no growth, -100 = all killed)
Details in all cases: 10 µM unless noted
[1] = system: DU-145 prostate
[2] = system: K-562 leukemia
[3] = system: MALME-3M melanoma
[4] = system: MDA-MB-231 breast
[5] = system: RXF 393 renal
[6] = system: SF-268 CNS
[7] = system: SF-295 CNS
[8] = system: SF-539 CNS
[9] = system: UACC-257 melanoma
[10] = system: M14 melanoma

Row | Structure (SMILES) | growth [1] | growth [2] | growth [3] | growth [4] | growth [5] | growth [6] | growth [7] | growth [8] | growth [9] | growth [10]
1 | C/C(Nc1ccc(Cl)c(Cl)c1)=C1\CCOC1=O | 106% | 86.8% | 109% | 95% | 92.2% | 106% | 86.7% | 98.5% | 98.3% | 81.3%
2 | Fc1cc(F)cc(C(c2c[nH]c3ccccc23)c2c[nH]c3ccccc23)c1 | 105% | 118% | 130% | 86.6% | 115% | 97.6% | 78.6% | 106% | 99.8% | 98%
3 | Cc1cccc(Cl)c1NC(=O)c1ccc2nc(NC(=O)NCCN(C)C)sc2c1 | 104% | 14.7% | 70.7% | 92.6% | 47.5% | 93.6% | 86.7% | 79.8% | 86.1% | 90.5%
4 | Fc1cc2c(cc1Cl)N(c1ncnc3ccc(-c4cnc5[nH]ncc5c4)cc13)CC2 | 56.2% | 77.5% | 77.3% | 52.7% | 38.5% | 57.3% | 72.9% | 68.2% | 86.3% | 85.5%
5 | CC1=C(CCC(C)N(C)Cc2ccc(OCCCN3CCCC3)cc2)C(C)(C)CCC1 (stereo not given) | 65.3% | -22.2% (active) | -89.4% (active) | -43.6% (active) | -37.5% (active) | 48.2% | -4.45% (active) | -79% (active) | -74.3% (active) | -77.2% (active)
6 | N#Cc1cnc(NCCc2ccncc2)nc1-n1cnc2ccccc21 | 51.9% | 60.9% | 69% | 76.2% | 52.7% | 53% | 75.1% | 61.3% | 102% | 47.9%
7 | CCCc1cc(NC)nc(S(=O)(=O)CC)n1 | 109% | 97.7% | 110% | 109% | 108% | 98.4% | 99.9% | 100% | 106% | 99.8%
8 | O=C(c1ccccc1)C1C(=O)N2C(=S)N(c3ccccc3)C(=O)C2C1c1ccc(Cl)cc1 (stereo not given) | 109% | 99.1% | 88.1% | 90.4% | 90.4% | 97.5% | 94.2% | 98% | 101% | 96.3%
9 | COc1ccc(OC)c(C(=O)/C=C/c2cc3c(c(OC)c2OC)OCO3)c1 | 41.7% | 29.7% | 80.9% | 83.2% | 63.9% | 63.2% | 84.1% | 87.6% | 72.5% | 78.6%
10 | CCOC(=O)c1[nH]c(=O)c2c(C)nc(-c3ccccc3)cc2c1O | 112% | 110% | 136% | 78.8% | 112% | 106% | 110% | 106% | 106% | 104%
11 | COc1ccc(C/C(C)=C(/c2ccc(OCCN3CCCCC3)cc2)c2ccc(OC(=O)NCc3ccccc3)cc2)cc1 | -97.2% (active) | -56.3% (active) | -87.3% (active) | -86.9% (active) | -91.4% (active) | -76.6% (active) | -94.8% (active) | -92.5% (active) | -83.2% (active) | -92.3% (active)
12 | O=C1N[C@@H]2NC(=[N+]3CCOCC3)N[C@@H]2N1 | 114% | 98.6% | 92.9% | 103% | 116% | 100% | 99.9% | 98.2% | 109% | 102%
13 | CCCCCCCCCCCCCCCC(N)c1ccccc1 (stereo not given) | -62.9% (active) | 0.445% (active) | 79.5% | -71.9% (active) | -89.4% (active) | -38.9% (active) | -49.5% (active) | 88.4% | 82.6% | 3.85% (active)
14 | O=C(Cn1cc(CN2CCCCCC2)nn1)Nc1ccc2c(ccn2Cc2ccccc2)c1 | 101% | 79.5% | 91.1% | 86% | 91.4% | 93.6% | 99.6% | 92.6% | 101% | 94.1%
15 | CN1CCN(C(=O)OCc2ccc3c(Cl)cc(Cl)c(O)c3n2)CC1 | 56.3% | 18.1% | 81% | 90.5% | 71.3% | 53.3% | 45.3% | 66.2% | 89.3% | 55.4%
16 | CCN(CC)c1ccc(/C=C/C(=O)c2ccc(Nc3nc(Nc4ccccc4)nc(Nc4ccccc4)n3)cc2)cc1 | 51.6% | 22.5% | 43.2% | 52.8% | 10.6% | 62.1% | 1.72% (active) | 61.2% | 73.1% | 54.1%
17 | CCN(CC)CCOc1ccc(-c2c(-c3ccccc3)c(=O)oc3ccccc23)cc1 | 121% | 92.1% | 87.2% | 88.7% | 71.9% | 87.4% | 104% | 92.6% | 86.3% | 88.2%
18 | CC(=O)N1N=C(c2ccc(Nc3nc(Nc4ccc(Cl)cc4)nc(Nc4ccc(Cl)cc4)n3)cc2)CC1c1ccco1 (stereo not given) | 107% | 79.5% | 97.9% | 92.7% | 71.1% | 103% | 92.8% | 96% | 96.4% | 90.5%
19 | Clc1ccc(CNc2c3ccccc3nc3ccccc23)cc1 | 54.8% | 4.34% (active) | 39.6% | 54.8% | 29.7% | 67.9% | 59.6% | 30.3% | 76.1% | 53.3%
20 | CCOC(=O)C(=Cc1cccc(Br)c1)C(=O)OCC | 4.57% (active) | 21.3% | 73.1% | 38.1% | 40.3% | 25.7% | 97% | 4.36% (active) | 35% | 32.9%
21 | CCN(CC)CCSc1nc(-c2ccccc2)c(C#N)c(=O)[nH]1 | 112% | 129% | 140% | 116% | 118% | 102% | 105% | 100% | 111% | 111%
22 | O=[N+]([O-])c1ccc(-c2nc(N3CCOCC3)c3c4c(sc3n2)CCCC4)cc1 | 113% | 99.6% | 89.2% | 81% | 104% | 94.8% | 87.4% | 102% | 92.7% | 85.6%
23 | Cn1ccnc1C(=O)C(=O)Nc1ccc(CC(=O)Nc2ccccc2)cc1 | 104% | 111% | 101% | 109% | 102% | 96.7% | 106% | 99.4% | 110% | 104%
24 | CC(C)N1CN2C(=S)NC3C2N(C1)C(=S)N3C (stereo not given) | 104% | 102% | 105% | 110% | 105% | 96% | 98% | 109% | 95% | 105%
25 | Cc1nc2ncnc(Cl)c2[nH]1 | 106% | 97.3% | 106% | 103% | 112% | 103% | 107% | 103% | 91.1% | 88.8%
26 | CCS/C(Nc1ccccc1)=C(\C#N)C(=O)N/N=C/c1ccc(Cl)cc1Cl | 20% | 7.35% (active) | 38.1% | 39% | 2.63% (active) | 34% | 17% | 4.25% (active) | 51.9% | 21%
27 | C[C@H](NC(=O)[C@@H](C)N)[C@H](Oc1ccc2c(cnn2-c2ccc(F)cc2)c1)c1ccc2c(c1)OCCO2 | 55.4% | -3.32% (active) | -24.7% (active) | 42.5% | 62% | 42.5% | 77% | 74% | 63.9% | -69.6% (active)
